Results from the supplement of paper PMC10849652.
Targets with a hit are over-represented here; the source holds about 8,800 in all. About 0.5% of all pairs of compound and target were hits.

What was measured:
Assay in all cases: log2 fold change, soluble protein after heating vs DMSO (PISA); higher = thermal stabilisation; K562 lysate, 10 uM; active = over 0.2 and 3.5 SD of the protein, either way, in both replicates (recomputed)
[1] = compound: C1=CC=C(C=C1)[C@H](COC2=CC3=C(C=C2)NC(=O)N3)NC(=O)C4=CC=CN(C4=O)CC5=CC(=C(C=C5)F)F
Method in brief: (§1)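 Dounce homogenisation of K562 pellets in PBS pH 7.4 with 1 mM MgCl2 produced a crude extract, used at 1 mg/mL protein. Exposure to 10 μM compound lasted 30 min, and aliquots were then heated for 3 min across 48°C-58°C, pooled and brought to 0.5% NP-40 at 4°C. The supernatant after 21,000xg for 90 min was quantified by TMTpro 16plex LC-MS/MS with channel sums equalised. Duplicate values are given as log-two fold change in thermal stability relative to solvent controls.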

[2] = compound: CC1=C(SC2=C1C(=N[C@H](C3=NN=C(N32)C)CC(=O)N)C4=CC=C(C=C4)Cl)C
Method in brief: as §1

[3] = compound: CC1=C2C(=CC=C1)N=C(N(C2=O)C3=CC=CC=C3C)CN4C=NC5=C(N=CN=C54)N
Method in brief: as §1

[4] = compound: Cc1sc2c(c1C)C(c1ccc(Cl)cc1)=N[C@@H](CC(=O)OC(C)(C)C)c1nnc(C)n1-2
Method in brief: as §1

[5] = compound: c1ccc([C@@H]2C[C@H]2NC2CCNCC2)cc1
Method in brief: as §1

Measured: log2 fold change

TPST2 (UniProt O60704)
Chain of UniProt O60704 (O60704 whole entry, looked up): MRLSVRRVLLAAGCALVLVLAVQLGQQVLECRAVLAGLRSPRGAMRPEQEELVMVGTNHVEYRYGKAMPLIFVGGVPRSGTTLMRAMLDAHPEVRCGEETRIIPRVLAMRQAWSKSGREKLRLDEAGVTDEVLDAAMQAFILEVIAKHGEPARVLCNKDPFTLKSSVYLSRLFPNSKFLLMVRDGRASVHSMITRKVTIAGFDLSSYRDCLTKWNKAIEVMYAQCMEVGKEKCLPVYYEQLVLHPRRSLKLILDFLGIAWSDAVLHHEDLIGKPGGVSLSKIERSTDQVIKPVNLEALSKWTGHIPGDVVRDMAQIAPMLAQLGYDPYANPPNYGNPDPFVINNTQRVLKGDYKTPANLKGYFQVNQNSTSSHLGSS
inactive: [1] -0.034 | [2] 0.021 | [3] -0.028 | [4] -0.054 | [5] -0.384

TUBA3C (UniProt P0DPH7)
Chain of UniProt P0DPH7 (P0DPH7 whole entry, looked up): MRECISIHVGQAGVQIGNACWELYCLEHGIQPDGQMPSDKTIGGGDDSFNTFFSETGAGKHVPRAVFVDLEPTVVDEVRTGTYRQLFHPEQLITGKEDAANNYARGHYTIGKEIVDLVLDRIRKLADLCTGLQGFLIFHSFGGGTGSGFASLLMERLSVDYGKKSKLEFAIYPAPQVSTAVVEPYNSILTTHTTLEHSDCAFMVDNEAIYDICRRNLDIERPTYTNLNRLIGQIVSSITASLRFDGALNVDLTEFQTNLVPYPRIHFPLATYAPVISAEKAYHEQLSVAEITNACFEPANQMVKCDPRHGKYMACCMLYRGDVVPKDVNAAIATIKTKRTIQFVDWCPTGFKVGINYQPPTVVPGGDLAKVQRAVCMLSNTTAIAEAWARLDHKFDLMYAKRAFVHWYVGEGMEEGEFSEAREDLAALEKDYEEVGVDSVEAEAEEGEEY
inactive: [1] 0.012 | [2] 0.022 | [3] 0.029 | [4] -0.017 | [5] -0.074

TEX30 (UniProt Q5JUR7)
Chain of UniProt Q5JUR7 (Q5JUR7 whole entry, looked up): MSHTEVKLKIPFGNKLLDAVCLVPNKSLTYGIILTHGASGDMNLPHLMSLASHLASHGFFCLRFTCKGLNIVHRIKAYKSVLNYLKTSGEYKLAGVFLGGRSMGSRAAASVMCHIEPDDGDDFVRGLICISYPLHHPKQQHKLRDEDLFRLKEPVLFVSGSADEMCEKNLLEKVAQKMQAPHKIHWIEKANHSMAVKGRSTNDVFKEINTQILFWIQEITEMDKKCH
inactive: [1] -0.074 | [2] 0.066 | [3] -0.006 | [4] -0.1 | [5] -0.038

UBR5 (UniProt O95071)
Chain of UniProt O95071 (O95071 whole entry, looked up): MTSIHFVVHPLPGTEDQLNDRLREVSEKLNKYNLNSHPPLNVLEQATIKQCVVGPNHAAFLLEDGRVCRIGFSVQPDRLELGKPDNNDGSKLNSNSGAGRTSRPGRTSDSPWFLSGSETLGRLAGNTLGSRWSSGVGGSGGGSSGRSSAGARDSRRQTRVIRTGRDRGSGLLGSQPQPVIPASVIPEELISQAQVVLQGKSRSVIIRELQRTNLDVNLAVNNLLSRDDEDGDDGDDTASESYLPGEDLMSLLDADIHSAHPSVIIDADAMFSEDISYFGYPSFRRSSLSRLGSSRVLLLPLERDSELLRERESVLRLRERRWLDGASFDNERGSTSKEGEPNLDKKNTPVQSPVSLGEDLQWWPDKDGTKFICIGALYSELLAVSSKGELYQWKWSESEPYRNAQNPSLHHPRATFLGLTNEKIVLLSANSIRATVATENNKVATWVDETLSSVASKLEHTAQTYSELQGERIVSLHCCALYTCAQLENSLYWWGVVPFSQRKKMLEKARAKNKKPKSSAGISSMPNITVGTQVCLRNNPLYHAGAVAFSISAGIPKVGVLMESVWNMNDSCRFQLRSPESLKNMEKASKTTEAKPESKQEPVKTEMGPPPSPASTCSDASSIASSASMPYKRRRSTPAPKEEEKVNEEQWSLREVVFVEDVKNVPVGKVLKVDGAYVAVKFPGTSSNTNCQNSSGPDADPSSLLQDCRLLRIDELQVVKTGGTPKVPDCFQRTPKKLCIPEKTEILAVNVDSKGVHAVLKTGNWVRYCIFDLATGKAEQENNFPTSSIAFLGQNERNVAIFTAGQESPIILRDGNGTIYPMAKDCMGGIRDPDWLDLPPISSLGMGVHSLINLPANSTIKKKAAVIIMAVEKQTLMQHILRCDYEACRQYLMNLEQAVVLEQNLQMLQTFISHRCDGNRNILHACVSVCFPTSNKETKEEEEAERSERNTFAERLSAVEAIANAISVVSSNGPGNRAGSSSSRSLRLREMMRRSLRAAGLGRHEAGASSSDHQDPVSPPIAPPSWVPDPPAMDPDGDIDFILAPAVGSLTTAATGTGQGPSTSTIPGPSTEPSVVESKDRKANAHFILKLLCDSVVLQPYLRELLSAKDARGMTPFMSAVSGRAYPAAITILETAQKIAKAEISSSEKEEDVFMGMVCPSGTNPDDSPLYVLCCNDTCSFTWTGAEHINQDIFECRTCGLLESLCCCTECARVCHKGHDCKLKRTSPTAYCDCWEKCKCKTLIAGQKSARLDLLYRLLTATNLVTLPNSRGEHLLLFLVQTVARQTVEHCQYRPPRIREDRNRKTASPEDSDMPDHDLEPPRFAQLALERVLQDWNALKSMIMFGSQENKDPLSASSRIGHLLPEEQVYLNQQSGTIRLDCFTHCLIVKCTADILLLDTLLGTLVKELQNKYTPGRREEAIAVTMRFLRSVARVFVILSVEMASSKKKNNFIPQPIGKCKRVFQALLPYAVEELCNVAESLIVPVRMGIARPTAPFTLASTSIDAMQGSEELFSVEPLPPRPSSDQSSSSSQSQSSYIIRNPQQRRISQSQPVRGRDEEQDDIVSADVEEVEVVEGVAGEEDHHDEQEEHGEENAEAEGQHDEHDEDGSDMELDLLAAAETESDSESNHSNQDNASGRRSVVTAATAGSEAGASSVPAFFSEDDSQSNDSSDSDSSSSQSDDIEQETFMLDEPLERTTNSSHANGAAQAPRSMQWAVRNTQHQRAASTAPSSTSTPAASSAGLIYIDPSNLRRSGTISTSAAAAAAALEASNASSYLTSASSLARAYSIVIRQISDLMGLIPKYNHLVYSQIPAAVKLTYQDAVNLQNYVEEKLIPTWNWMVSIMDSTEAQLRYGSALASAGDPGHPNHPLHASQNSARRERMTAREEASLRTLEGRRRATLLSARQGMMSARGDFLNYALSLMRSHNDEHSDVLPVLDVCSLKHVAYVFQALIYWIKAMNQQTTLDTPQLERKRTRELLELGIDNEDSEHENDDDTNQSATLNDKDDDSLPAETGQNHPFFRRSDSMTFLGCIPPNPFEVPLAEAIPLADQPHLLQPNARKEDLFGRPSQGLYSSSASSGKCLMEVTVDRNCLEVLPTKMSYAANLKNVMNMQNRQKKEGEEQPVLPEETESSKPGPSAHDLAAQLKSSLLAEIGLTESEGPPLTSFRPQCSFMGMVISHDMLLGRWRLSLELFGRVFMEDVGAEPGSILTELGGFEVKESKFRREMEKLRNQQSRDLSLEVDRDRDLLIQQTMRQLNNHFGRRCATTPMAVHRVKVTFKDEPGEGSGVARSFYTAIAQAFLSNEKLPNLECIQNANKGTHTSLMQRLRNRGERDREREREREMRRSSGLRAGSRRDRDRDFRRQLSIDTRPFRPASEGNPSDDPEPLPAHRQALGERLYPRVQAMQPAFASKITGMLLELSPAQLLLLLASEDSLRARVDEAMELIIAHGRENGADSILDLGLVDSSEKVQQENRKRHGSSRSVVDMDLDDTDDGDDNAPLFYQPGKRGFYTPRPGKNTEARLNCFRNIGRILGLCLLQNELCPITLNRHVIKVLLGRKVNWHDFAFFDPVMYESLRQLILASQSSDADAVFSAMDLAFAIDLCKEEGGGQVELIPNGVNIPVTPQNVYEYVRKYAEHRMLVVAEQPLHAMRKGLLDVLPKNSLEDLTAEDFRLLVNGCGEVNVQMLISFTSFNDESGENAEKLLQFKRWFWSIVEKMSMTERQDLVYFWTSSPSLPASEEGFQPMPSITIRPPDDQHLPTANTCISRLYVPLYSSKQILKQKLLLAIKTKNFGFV
inactive: [1] -0.011 | [2] 0.012 | [3] 0.012 | [4] -0.018 | [5] 0.01

UBAP2 (UniProt Q5T6F2)
inactive: [1] -0.019 | [2] -0.003 | [3] -0.008 | [4] -0.022 | [5] -0.119

TBCE (UniProt Q15813)
inactive: [1] 0.008 | [2] -0.027 | [3] 0.014 | [4] 0.008 | [5] 0.015

TRIM65 (UniProt Q6PJ69)
Chain of UniProt Q6PJ69 (Q6PJ69 whole entry, looked up): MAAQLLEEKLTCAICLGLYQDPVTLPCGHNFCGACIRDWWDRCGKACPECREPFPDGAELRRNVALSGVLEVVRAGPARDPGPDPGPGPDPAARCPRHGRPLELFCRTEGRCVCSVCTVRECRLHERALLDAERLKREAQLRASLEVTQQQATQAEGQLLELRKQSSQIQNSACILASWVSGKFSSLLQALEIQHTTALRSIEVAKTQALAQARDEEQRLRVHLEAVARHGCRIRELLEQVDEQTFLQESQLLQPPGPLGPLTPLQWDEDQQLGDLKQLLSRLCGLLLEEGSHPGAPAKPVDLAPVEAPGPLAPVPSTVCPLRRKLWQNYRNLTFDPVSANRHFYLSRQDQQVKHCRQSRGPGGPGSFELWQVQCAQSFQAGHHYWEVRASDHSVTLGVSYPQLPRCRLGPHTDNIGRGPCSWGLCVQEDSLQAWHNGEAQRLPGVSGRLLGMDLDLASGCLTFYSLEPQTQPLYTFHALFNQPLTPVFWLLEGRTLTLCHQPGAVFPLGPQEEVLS
inactive: [1] 0.051 | [2] -0.085 | [3] -0.016 | [4] 0.012 | [5] 0.039

TMEM263 (UniProt Q8WUH6)
inactive: [1] -0.286 | [2] -0.048 | [3] 0.211 | [4] -0.138 | [5] -0.073

TXNRD2 (UniProt Q9NNW7)
Chain of UniProt Q9NNW7 (Q9NNW7 whole entry, looked up): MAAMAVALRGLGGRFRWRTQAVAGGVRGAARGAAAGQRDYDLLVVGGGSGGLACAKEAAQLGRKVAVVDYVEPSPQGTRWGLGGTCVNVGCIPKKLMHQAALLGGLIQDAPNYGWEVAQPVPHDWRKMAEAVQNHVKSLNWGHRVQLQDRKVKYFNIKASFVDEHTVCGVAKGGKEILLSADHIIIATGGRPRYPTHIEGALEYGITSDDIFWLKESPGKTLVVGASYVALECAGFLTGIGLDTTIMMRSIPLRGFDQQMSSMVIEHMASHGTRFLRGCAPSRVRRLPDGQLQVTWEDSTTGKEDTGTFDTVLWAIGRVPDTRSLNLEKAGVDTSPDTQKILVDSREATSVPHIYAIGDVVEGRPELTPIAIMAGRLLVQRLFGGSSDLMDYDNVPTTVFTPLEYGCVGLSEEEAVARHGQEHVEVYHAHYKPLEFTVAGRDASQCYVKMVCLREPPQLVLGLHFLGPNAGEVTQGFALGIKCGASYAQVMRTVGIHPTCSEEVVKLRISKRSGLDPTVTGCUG
inactive: [1] 0.023 | [2] -0.015 | [3] -0.048 | [4] -0.042 | [5] 0.006
